# Test results as given in ChEMBL document CHEMBL4513216, “Probing the Open Global Health Chemical Diversity Library for Multistage-Active Starting Points for Next-Generation Antimalarials” (ACS Infect Dis, 2020).
# About 8,600 (12%) of roughly 69,000 compounds showed an effect of 50% or more. The entries come from a sample that favours strong results as a whole.
# System: Plasmodium berghei
# Assay: Screen against P. berghei liver stage (PbLuc), transformed with Luciferase, at 10uM
# Format: functional, HepG2
# Conditions: tested at 10 uM
row,Compound,INHIBITION
1,Fc1ccc(CNC2CCN(CCc3ccncc3)CC2)cc1F,21.5%
2,Cc1cc(NC(=O)CN2CCn3c(C)nnc3C2)no1,45.1%
3,CCc1cnc(NCCCN2CCC(O)CC2)nc1,-52.7%
4,CCCS(=O)(=O)N1C[C@@H]2CN(Cc3cccs3)CCO[C@@H]2C1,-2.46%
5,Cc1ccc(Oc2ncccc2C(=O)N(C)CCCN(C)C)c(C)c1,13.5%
6,CN(Cc1ccccc1)c1cnn(CC2COCCO2)c(=O)c1 (configuration not stated),28.2%
7,CCc1nn(C)c(Cl)c1CN1CCCC2(C1)CN(C)C(=O)O2 (configuration not stated),14.9%
8,O=C(CC1CCCC1)N1CCCC1c1ccc(CN2CCOCC2)cn1 (configuration not stated),30.25%
9,O=C(Cn1ccc2cc(Br)ccc21)NC[C@@H]1CCCN2CCCC[C@H]12,58.3%
10,CNC(C)Cc1ccccc1Sc1ccc(O)cc1 (configuration not stated),-2.39%
11,CO[C@H]1CC[C@H]2[C@H]1OCCN2C(=O)c1nn(C)c2ccccc12,47.4%
12,COc1cccc(-c2noc3c2CN(c2nc(C)ncc2C)CC3)c1,80%
13,Cn1nc2c(cc1=O)CN(CCN1CCCC1=O)CC2,-7.35%
14,COCCN(CCOC)C(=O)Nc1cc(C(F)(F)F)c[nH]c1=O,12.7%
15,O=C([C@H]1COC[C@H]2CN(CC3CC3)C[C@H]21)N1CCOCC1,60%
16,c1ccc(N2CC[C@H](OCC3CC3)[C@@H]2Cc2cccnc2)nc1,37.5%
17,CN(C)C(=O)N1C[C@H]2CCC[C@@]2(COc2ccccn2)C1,-9.67%
18,CN1[C@@H]2CC[C@H]1CN(c1nc(-c3ccncc3)nc3c1cnn3C)CC2,71.3%
19,COCCOCC(=O)N1C[C@@H]2CC[C@H](Oc3ccccc3Cl)[C@@H]2C1,40%
20,O=C(c1ccccn1)N1CCN(c2ccc(-c3cccnc3)nn2)CC1,21.6%
21,O=C1CC[C@@H]2[C@@H](CCN2S(=O)(=O)C2CC2)N1CC1CC1,49.4%
22,COC(=O)NCC(=O)NCc1nn(-c2ccccc2)c2c1CCC2,24.75%
23,c1ccc(Sc2ccc3c(c2)OCO3)c(CNC2=NCCN2)c1,87.1%
24,COc1ccc2c(c1)Cc1c-2nc(N)c(C#N)c1C1CCOC1 (configuration not stated),73.9%
25,O=C(NCC1CCOCC1)[C@@H]1CC[C@@H]2[C@@H](CCN2Cc2ccncc2)O1,-54.7%
26,CC1c2ncc(Cn3cccn3)n2CCN1Cc1ccc(F)cc1 (configuration not stated),54.8%

row,Compound,INHIBITION
1,COc1cccc(CNC2CCSC2)c1OC (configuration not stated),-7.85%
2,CS(=O)(=O)N1CC[C@H]2OCC[C@@]2(C(=O)NCC2CC2)C1,42.1%
3,Oc1ccc(N2CCC(Cc3ccccc3)CC2)nn1,83.8%
4,CCCNC(=O)c1cc2c(s1)CCN2C(=O)CN(C)C,-25.2%
5,Cc1oncc1C(=O)NCc1cc(=O)n2c(n1)CN(C(C)C)CCC2,35.4%
6,CNC(=O)c1ccc(C(=O)N2CCCCC2Cn2cc(C)cn2)cn1 (configuration not stated),24.6%
7,COc1ccc(OCCNC(=O)N2CCS(=O)(=O)CC2)cc1,-16.35%
8,CN(C(=O)c1ccc2c(c1)nc(N1CC[C@H](O)C1)n2C)C1CCSCC1,-1.04%
9,CC(C)Sc1ncccc1C(=O)NCc1ccc(CS(C)(=O)=O)cc1,14.4%
10,CS(=O)(=O)NCC(=O)N[C@H]1CN(CC2CC2)C[C@@H]1c1ccccc1,65.3%
11,Nc1nc(N2CCCC(COc3ccc(F)cc3)C2)c2nc[nH]c2n1 (configuration not stated),33.7%
12,NCc1cnn(-c2ccccc2C(=O)NCCCn2ccnc2)c1,54.6%
13,CCCc1cc(N2CCC(NCC3(O)CCCCC3)CC2)nc(C)n1,6.69%
14,COC(=O)CNC(=O)c1cn(Cc2ccccc2F)nn1,82.9%
15,CNC(=O)c1cccc(CNC(C)c2cc(Cl)ccc2OC)c1 (configuration not stated),18.9%
16,CCCc1cc(C(=O)N[C@@H](CO)[C@@H](O)c2ccccc2)n(C)n1,20.3%
17,CCc1ccc(S(=O)(=O)N2CCCC3(CCCN3S(C)(=O)=O)C2)cc1 (configuration not stated),-12.2%
18,COc1ncccc1-c1cc(C(=O)NC2CC2)ccn1,-68.7%
19,O=C(C1CCOCC1)N1CCO[C@H]2[C@H](OCC3CC3)CC[C@@H]21,-37.4%
20,CC(=O)NS(=O)(=O)c1ccc(F)c(C(F)(F)F)c1,54.7%
21,CCN1CCCC2(CCN(Cc3nnc(C4CC4)o3)C2)C1=O (configuration not stated),-9.18%
22,Cc1ccoc1C(=O)N1CCn2nnc(COc3cccnc3)c2C1,17.1%
23,Cc1nc(CN2C(=O)CC[C@@H]3[C@H]2CCN3C(=O)C2CCCO2)cs1 (some centres not stated),15.4%
24,OCCN1CCC(c2csc(Nc3cnccn3)n2)CC1,0.825%
25,NC(=O)C1CCN(C(=O)c2cc(Br)ccc2-n2cnnn2)CC1,28.6%
26,Cc1ccc(C(C(=O)NC(C)(C)CN2CCCC2)N(C)C)cc1 (configuration not stated),35.7%
